TIM10 inh – inhibits growth of TIM10 yeast strain; S. cerevisiae TIM10 strain growth, BacTiter-Glo luminescence, 24 h; inhibition, % at 10 µM; 1.4% of 330,000 active; AID 463195;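 active = inhibition of 40% or more at the single tested concentration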;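 note: wild-type TIM10 isogenic control strain grown at permissive 25 °C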
PfHsp90 yeast 2 – growth inhibition of yeast expressing Plasmodium Hsp90. AID 504621. inhibition, % at 9.4 µM. S. cerevisiae expressing PfHsp90, BacTiter-Glo ATP, 48 h; yeast lacking PDR1 and PDR3 efflux regulators. 0.32% of 310,000 active;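 active = every replicate shows inhibition above about 80%, whatever the replicate mean, limit read from the data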
NLRP3 yeast inh – inhibitors of NALP3 inflammasome in yeast; AID 2825; inhibition, % at 10 µM; Yeast reconstituted NLRP3/ASC/caspase-1, beta-gal luminescence, 24 h; 0.39% of 330,000 active;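 active = inhibition of 50% or more; inactive = inhibition below 50%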
SKKanGAS inh – SKKanGAS growth inhibition | AID 1662 | 1.3% of 300,000 active | inhibition, % at 7.5 µM | S. pyogenes SKKanGAS, kanamycin growth, BacTiter-Glo, 6 h;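 active = mean replicate score, as percent of positive control median, at least 50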;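 note: strain carries kanamycin resistance gene driven by streptokinase promoter and grows in 40 µg/ml kanamycin; loss of luminescence reflects streptokinase promoter inhibition or plain growth inhibition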
tim10-1 inh – tim10-1 yeast growth inhibition | AID 463190 | S. cerevisiae tim10-1 ts strain growth, BacTiter-Glo, 24 h | 2.2% of 330,000 active | inhibition, % at 20 µM;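 active = inhibition of at least 40%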;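 note: mutant grown at 25 °C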
tim23-1 inh – growth inhibitors of tim23-1 mutant yeast. S. cerevisiae tim23-1 growth, BacTiter-Glo luminescence, 24 h. inhibition, % at 20 µM. 1.3% of 330,000 active;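 active = growth inhibition of the mutant yeast at or above 50%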;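 note: temperature-sensitive mutant grown at 25 °C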
Numbers stand for hits. The list is not random: actives were taken first. Their share in the collection is about 4.6%.

Results for Cc1ccc(-c2c(C(=O)N/N=C/c3c[nH]c4ccccc34)nnn2-c2nonc2N)cc1 ?
TIM10 inh: inactive; PfHsp90 yeast 2: inactive; NLRP3 yeast inh: inactive; SKKanGAS inh: inactive; tim10-1 inh: inactive; tim23-1 inh: inactive

How did Cc1cccc(-c2nnc(NC(=O)c3ccc(Cl)cc3)o2)c1 do in these assays?
TIM10 inh: inactive; NLRP3 yeast inh: inactive; SKKanGAS inh: 122; tim10-1 inh: inactive; tim23-1 inh: inactive

Results for O=C(NCC(O)c1ccccc1)c1ccc(Cl)c(S(=O)(=O)N2CCCC2)c1 (configuration not stated) ?
TIM10 inh: inactive; NLRP3 yeast inh: inactive; SKKanGAS inh: inactive; tim10-1 inh: inactive; tim23-1 inh: inactive

Results for Cc1cccc(/C=N\NC(=O)c2ccccc2-n2cccc2)c1 ?
TIM10 inh: inactive; PfHsp90 yeast 2: inactive; NLRP3 yeast inh: inactive; SKKanGAS inh: inactive; tim10-1 inh: inactive; tim23-1 inh: inactive

What do the screens show for `N=C1SCC(=O)N1c1ncc(Cc2cccc(Cl)c2)s1`?
PfHsp90 yeast 2: inactive; SKKanGAS inh: 84

What do the screens show for `O=C(Nc1ccc(Oc2ccccc2)cc1)c1cnc2n(c1=O)CCS2`?
TIM10 inh: inactive; PfHsp90 yeast 2: inactive; NLRP3 yeast inh: inactive; SKKanGAS inh: inactive; tim10-1 inh: inactive; tim23-1 inh: inactive

How did CCCOc1ccc(-c2nc(OC)c3ccccc3n2)cc1 do in these assays?
TIM10 inh: inactive; NLRP3 yeast inh: inactive; SKKanGAS inh: 56; tim10-1 inh: inactive; tim23-1 inh: inactive

How did CCOc1ccc(-c2cc(C(=O)OC)nc3c2c(=O)n(C)c(=O)n3C)cc1 do in these assays?
TIM10 inh: inactive; PfHsp90 yeast 2: inactive; NLRP3 yeast inh: inactive; SKKanGAS inh: 93; tim10-1 inh: inactive; tim23-1 inh: inactive

How did c1ccc(C(CN2CCOCC2)c2ccccc2)cc1 do in these assays?
TIM10 inh: inactive; PfHsp90 yeast 2: inactive; NLRP3 yeast inh: inactive; SKKanGAS inh: inactive; tim10-1 inh: inactive; tim23-1 inh: inactive

What do the screens show for `COc1cccc(/C=N/Nc2nc(Nc3ccc([N+](=O)[O-])cc3)nc(N3CCCC3)n2)c1O`?
TIM10 inh: inactive; PfHsp90 yeast 2: inactive; NLRP3 yeast inh: inactive; SKKanGAS inh: 73; tim10-1 inh: inactive; tim23-1 inh: inactive

Results for CCOC(=O)N1CCN(c2c(NCCCN3CCCCCC3)c(=O)c2=O)CC1 ?
TIM10 inh: inactive; PfHsp90 yeast 2: inactive; NLRP3 yeast inh: inactive; SKKanGAS inh: inactive; tim10-1 inh: inactive; tim23-1 inh: inactive

How did Cc1cc(N/N=C/c2ccc(Cl)cc2Cl)nc(NCc2ccccc2)n1 do in these assays?
TIM10 inh: inactive; PfHsp90 yeast 2: inactive; NLRP3 yeast inh: inactive; SKKanGAS inh: 92; tim10-1 inh: inactive; tim23-1 inh: inactive

What do the screens show for `COC(=O)c1cc(-c2ccc(Br)cc2)c2c(=O)[nH]c(=O)n(C)c2n1`?
TIM10 inh: inactive; PfHsp90 yeast 2: inactive; NLRP3 yeast inh: inactive; SKKanGAS inh: 62; tim10-1 inh: inactive; tim23-1 inh: inactive

What do the screens show for `O=C(Nc1cc(Br)ccc1O)c1cc(-c2ccco2)on1`?
PfHsp90 yeast 2: inactive; SKKanGAS inh: inactive

Results for FC(F)(F)c1cc(CCN2CCNC[C@H]2Cc2cccc3ccccc23)cc(C(F)(F)F)c1 ?
TIM10 inh: inactive; PfHsp90 yeast 2: inactive; NLRP3 yeast inh: inactive; SKKanGAS inh: 70; tim10-1 inh: inactive; tim23-1 inh: inactive

What do the screens show for `O=C(Nc1nnc(-c2cc(Cl)ccc2Cl)o1)c1ccco1`?
TIM10 inh: inactive; PfHsp90 yeast 2: inactive; NLRP3 yeast inh: inactive; SKKanGAS inh: 74; tim10-1 inh: inactive; tim23-1 inh: inactive

How did CSc1ccc(/C=C2\CCn3c2nc2cc(C(=O)O)ccc2c3=O)cc1 do in these assays?
TIM10 inh: inactive; PfHsp90 yeast 2: inactive; NLRP3 yeast inh: inactive; SKKanGAS inh: 52; tim10-1 inh: inactive; tim23-1 inh: inactive

What do the screens show for `O=C(Nc1ccc(N2CCCC2)c(S(=O)(=O)Nc2cccc(C(F)(F)F)c2)c1)c1cccs1`?
TIM10 inh: inactive; PfHsp90 yeast 2: inactive; NLRP3 yeast inh: inactive; SKKanGAS inh: 52; tim10-1 inh: inactive; tim23-1 inh: inactive

How did OCC[C@H]1C[C@H](O)[C@@H](O)[C@@]2(CCCc3ccccc3O2)O1 do in these assays?
TIM10 inh: inactive; PfHsp90 yeast 2: inactive; NLRP3 yeast inh: inactive; tim10-1 inh: inactive; tim23-1 inh: inactive

Results for O=[N+]([O-])c1ccc(N=Nc2c(Cl)cc(O)cc2Cl)cc1 ?
PfHsp90 yeast 2: 131; SKKanGAS inh: 50

What do the screens show for `CCN(CC(=O)NCc1ccc(F)cc1)C(=O)c1ccc(COc2ccccc2)cc1`?
TIM10 inh: inactive; PfHsp90 yeast 2: inactive; NLRP3 yeast inh: inactive; SKKanGAS inh: inactive; tim10-1 inh: inactive; tim23-1 inh: inactive

Results for Cc1cccc(C)c1OCC(=O)NNC(=S)NC(=O)C1CC1 ?
TIM10 inh: inactive; PfHsp90 yeast 2: 104; NLRP3 yeast inh: inactive; SKKanGAS inh: 95; tim10-1 inh: inactive; tim23-1 inh: inactive

How did COc1cc(OC)c(/C=C2\C(=O)Nc3ccccc32)c(OC)c1 do in these assays?
TIM10 inh: inactive; NLRP3 yeast inh: inactive; tim10-1 inh: inactive; tim23-1 inh: inactive

Results for O=C1CCC(=O)N1c1ccc(-c2nc3ccccc3s2)cc1 ?
TIM10 inh: inactive; PfHsp90 yeast 2: inactive; NLRP3 yeast inh: inactive; SKKanGAS inh: inactive; tim10-1 inh: inactive; tim23-1 inh: inactive

Results for COc1ccc(-c2nn(-c3ccccc3)cc2/C=C2/SC(=S)N(CCC(=O)O)C2=O)cc1 ?
TIM10 inh: inactive; PfHsp90 yeast 2: inactive; NLRP3 yeast inh: inactive; SKKanGAS inh: 83; tim10-1 inh: inactive; tim23-1 inh: inactive

Results for Fc1cccc2sc(Nc3nc4cc5c(cc4s3)OCO5)nc12 ?
TIM10 inh: inactive; PfHsp90 yeast 2: inactive; NLRP3 yeast inh: inactive; SKKanGAS inh: 53; tim10-1 inh: inactive; tim23-1 inh: inactive

What do the screens show for `CC(=O)N[C@@H](C)c1nc2ccccc2n1CCCN1CCN(c2nc(-c3ccc(C)cc3)cs2)CC1`?
TIM10 inh: inactive; PfHsp90 yeast 2: inactive; NLRP3 yeast inh: inactive; SKKanGAS inh: inactive; tim10-1 inh: inactive; tim23-1 inh: inactive

Results for CCCCCC(O)(c1ccc(OCC)cc1)C(CN1CCOCC1)c1ccccc1 (configuration not stated) ?
TIM10 inh: inactive; PfHsp90 yeast 2: inactive; NLRP3 yeast inh: inactive; SKKanGAS inh: inactive; tim10-1 inh: inactive; tim23-1 inh: inactive

How did C[C@@H]1CC=C[C@@H]2[C@H]1C(=O)N(Cc1ccccc1)[C@H]2c1cccc(C#Cc2ccccc2)c1 do in these assays?
TIM10 inh: inactive; PfHsp90 yeast 2: inactive; tim10-1 inh: inactive; tim23-1 inh: inactive
